Measurements taken from ChEMBL document CHEMBL3433997, “St. Jude Leishmania screening dataset” (2016).

What was measured:
Format in all cases: functional
[1] = target: Solute carrier family 2, facilitated glucose transporter member 1 (Homo sapiens) (UniProt P11166); experiment: ST_JUDE_LEISH: Cytotoxicity at 2uM final concentration against transgenic Leishmania Mexicana promastigotes LmGLUT1 that are glucose transport deficient and complemented with the human glucose transporter GLUT1. Activity is measured by DNA content using SYBR green in vitro
[2] = target: Hexose transporter 1 (Plasmodium falciparum) (UniProt O97467); experiment: ST_JUDE_LEISH: Cytotoxicity at 2uM final concentration against transgenic Leishmania Mexicana promastigotes LmPfHT that are glucose transport deficient and complemented with the Plasmodium falciparum hexose transporter. Activity is measured by DNA content using SYBR green in vitro
[3] = target: Glucose transporter (Leishmania mexicana) (UniProt O61059); experiment: ST_JUDE_LEISH: Cytotoxicity at 2uM final concentration against transgenic Leishmania Mexicana promastigotes LmGT2 that are glucose transport deficient and complemented with the L. Mexicana glucose transporter 2. Activity is measured by DNA content using SYBR green in vitro

Sequence of Solute carrier family 2, facilitated glucose transporter member 1 (Homo sapiens) (P11166 whole entry): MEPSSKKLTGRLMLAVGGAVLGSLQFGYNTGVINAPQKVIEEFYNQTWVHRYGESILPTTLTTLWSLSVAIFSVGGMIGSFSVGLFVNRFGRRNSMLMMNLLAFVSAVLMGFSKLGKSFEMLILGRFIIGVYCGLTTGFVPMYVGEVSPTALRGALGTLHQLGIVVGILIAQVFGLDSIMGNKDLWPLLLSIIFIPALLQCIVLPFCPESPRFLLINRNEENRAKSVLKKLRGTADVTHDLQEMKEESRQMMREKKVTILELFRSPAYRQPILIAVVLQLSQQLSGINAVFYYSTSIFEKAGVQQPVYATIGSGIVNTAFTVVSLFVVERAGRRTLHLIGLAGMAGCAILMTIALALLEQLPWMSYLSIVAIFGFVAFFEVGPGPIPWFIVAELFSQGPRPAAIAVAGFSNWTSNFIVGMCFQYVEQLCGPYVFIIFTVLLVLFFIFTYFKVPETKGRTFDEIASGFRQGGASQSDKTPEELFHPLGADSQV

Row | Structure (SMILES) | inhibition [1] | inhibition [2] | inhibition [3]
1 | Cc1cccc(-c2nc3cc(NC(=O)c4ccc([N+](=O)[O-])o4)ccc3o2)c1 | 6.53% | 7.69% | 2.04%
2 | COc1ccc(C(=O)CCC(=O)N(Cc2ccc(-c3ccc(CNCCc4ccccc4)cn3)cc2)C(C)CN(C)C)cc1F (stereo not drawn) | 2.12% | 1.14% | 0.82%
3 | O=C(Nc1cccc(-c2csc(-c3nc4ccccc4[nH]3)c2)c1)c1cccnc1 | 1.57% | 4.05% | -0.53%
4 | CS(=O)(=O)c1ccc(CNCc2cccc(-c3cccc(-c4nc5ccccc5[nH]4)c3)c2)cc1 | 2.3% | 0.28% | -2.15%
5 | CCOC(=O)c1nc(-c2ccccc2)[nH]c1-n1nc(C)cc1C | 1.44% | 0.92% | 0.66%
6 | COc1ccccc1-c1cc(C(=O)N2CCN(S(=O)(=O)c3ccc(C)cc3)CC2)[nH]n1 | 6.02% | 3.73% | -0.58%
7 | CCCN(CCC)C(=O)c1cc(C(=O)N[C@@H](Cc2ccccc2)[C@H](O)CNCc2cccc(C(F)(F)F)c2)cc(N2CCCCS2(=O)=O)c1 | -1.33% | -0.49% | -0.16%
8 | COc1ccc(NC(=O)/C=C/c2ccccc2Cl)cc1OCCN1CCC(N2CCN(C)CC2)CC1 | 4.65% | 6.39% | 0.87%
9 | O=C(NCCSCc1c(F)cccc1Cl)c1cnc2c(c1)nc(-c1c[nH]c(-c3ccccc3)n1)n2CCc1c[nH]cn1 | 2.77% | 2.22% | 0.97%
10 | CCOc1cc(Cl)c(C(C)NC(=O)c2cccc(OC)c2)cc1OCC (stereo not drawn) | 7.84% | 7.46% | 4.84%
11 | Cc1cc(NCCC(=O)Nc2ccccc2)nc(NCCc2cccs2)n1 | 4.03% | 2.26% | -0.18%
12 | Cc1[nH]c(C)c(-c2ccc(Oc3ccc(Cl)cc3)cc2)c(=O)c1Cl | 2.75% | 2.92% | 1.25%
13 | Cc1cc(N(C)CCN(C)C)nc(Nc2ccc(Br)cc2)n1 | -0.17% | 3.61% | 2.53%
14 | O=C(/C=C/c1cccs1)NCC(NCCCNc1cc(=O)c2ccccc2[nH]1)c1cc(Br)cc(Br)c1 (stereo not drawn) | 4.13% | 3.76% | 4.57%
15 | Cc1cc2[nH]c(-c3ccc(C(=O)NCCCN4CCN(c5cccc(Cl)c5)CC4)cc3)nc2cc1Cl | 1.69% | 3.45% | -1.01%
16 | CC(C)c1cc(C(=O)N[C@@H](Cc2ccccc2)[C@H](O)CNC2CCCCC2)cc(N2CCCC2=O)c1 | 2.19% | 1.07% | 2.18%
17 | COc1cc(-c2ccc(-c3cnc(N)nc3OC)[nH]2)cc(OC)c1OC | 5.61% | 5.42% | 2.7%
18 | COc1ccc2c(NN=Cc3ccccc3)ccnc2c1 | 1.36% | -2.08% | -1.04%
19 | CCN(CC)S(=O)(=O)n1ncc2c3c(N)nc(N)nc3ccc21 | -2.64% | 0.17% | -2.31%
20 | Fc1ccccc1COc1ccc(Nc2ncnc3ccc(I)cc23)cc1Cl | 18.2% | 9.09% | 4.67%
21 | CNC(=N)c1ccc(NC(=O)c2ccc(C(=O)Nc3ccc(C(=N)NC)cc3)cc2)cc1 | 1.44% | 2.97% | 1.84%
22 | COc1ccc(C2CCN(CCCCNC(=O)c3ccc(NC(=O)c4ccc(Cl)cc4)cc3)CC2)c(OC)c1 | 6.64% | 5.21% | 3.22%
23 | O=C(Nc1cccc(Cl)c1Cl)N[C@H]1CCN(CCCCCNC(=O)C2CC2c2ccc(Cl)c(Cl)c2)C1 (stereo partly drawn) | 5.31% | 4.52% | 1.19%
24 | Cc1ccc2[nH]c3c(NCCCN4CCOCC4)ncnc3c2c1 | 7.43% | -2.37% | 0.92%

Row | Structure (SMILES) | inhibition [1] | inhibition [2] | inhibition [3]
25 | Cc1ccc(-c2nc(Nc3ccncc3)c3ccccc3n2)s1 | 5.34% | 3.16% | 0.88%
26 | CC(C)CNCc1cccc(-c2ccc(CNc3ccc(C(=O)c4ccccc4)cc3)cc2)c1 | 1.27% | 0.62% | -1.03%
27 | CC(C)(C)c1ccc(C(=O)NC2CCC(CCN3CCc4ccc(S(C)(=O)=O)cc4CC3)CC2)cc1C(F)(F)F (stereo not drawn) | 1.87% | 2.06% | 6.75%
28 | Fc1ccc2[nH]c(-c3cccc(-c4ccc(CN5CCN(CCN6CCOCC6)CC5)cc4)c3)nc2c1 | 1.26% | 1.68% | 1.79%
29 | O=C(NCc1cccc(F)c1)c1ccc(O)c(-c2cc(Cl)cc(Cl)c2)c1 | 4.04% | 3.75% | 4.34%
30 | CCn1cc2c3c(cc(C(=O)N[C@@H](Cc4ccccc4)[C@H](O)CNCc4cccc(OC)c4)cc31)N(C)S(=O)(=O)CC2 | 1.89% | 3.02% | 2.18%
31 | N#Cc1ccc(-c2ccc(OCC(O)CN3CCCN(Cc4cccc(O)c4Cl)CC3)cc2)cc1 (stereo not drawn) | 4.04% | 0.72% | 1.67%
32 | OC1CCC(Nc2ccc3ncc(-c4ccc5ccccc5c4)n3n2)CC1 (stereo not drawn) | 1.14% | 3.23% | 3.53%
33 | CCCC(C)C(=O)N1CCOC(COCc2cccc(C(F)(F)F)c2)(c2ccc(Cl)cc2)C1 (stereo not drawn) | -0.83% | 0.15% | -1.52%
34 | CCOc1ccc(-c2noc(-c3c[nH]c4ccccc4c3=O)n2)cc1 | 1.69% | -0.34% | 2.82%
35 | O=C(CC1NC(=O)c2ccccc21)Nc1ccc(-c2cccc(-c3nc4cc(C(F)(F)F)ccc4[nH]3)c2)cc1 (stereo not drawn) | 1.2% | 2.78% | 0.79%
36 | Fc1ccccc1C=NN=c1cc[nH]c2ccccc12 | 4.61% | 4.39% | 4.15%
37 | COC(=O)C(=C(C)C)N1C(=O)[C@@H](NC(=O)OCc2ccccc2)[C@H]1SS[C@@H]1[C@H](NC(=O)OCc2ccccc2)C(=O)N1C(C(=O)OC)=C(C)C | -2.06% | -0.42% | -1.05%
38 | CCc1ccc(CN2CCC(CNC(=O)c3cc(-c4cccc(C(F)(F)F)c4)cs3)C2)cc1 (stereo not drawn) | -2.78% | -0.98% | -1.61%
39 | COc1cccc(OC)c1C(=O)N1CCC2(CC1)C(=O)N(CC(=O)NC1CCCCC1)CN2c1ccccc1 | 0.35% | 4.45% | 3.89%
40 | Cc1cc(Nc2ncc3c(n2)N(C2CCC2)CC3)ccc1N1CCN(C)CC1 | 0.65% | 1.15% | 1.26%
41 | O=C(O)C[C@H](NC(=O)CCCNC(=O)c1cccc(-c2ccc(Cl)c(Cl)c2)c1)C(=O)O | -1.37% | 0.62% | 1.4%
42 | COc1cccc(NC(=O)NC2CCN(c3ccnc(Nc4cc(OC)c(OC)c(OC)c4)n3)C2)c1 (stereo not drawn) | 1.18% | -1.6% | 5.86%
43 | COc1c(C2CCN(CCCCNC(=O)c3ccc(C)c(-c4ccc(C(F)(F)F)cc4)c3)CC2)ccc2c1CCCC2 | -1.99% | -1.46% | -0.09%
44 | CC(C)N1CCN(C(CN2CCN(CCCOc3cccc(-c4ccccc4)c3)CC2)c2ccc(F)cc2)CC1 (stereo not drawn) | 0.87% | 2.77% | 0.81%
45 | Cc1cccc2nc(-c3ccc(-c4ccc(CNCCCNS(C)(=O)=O)cc4)s3)[nH]c12 | 7.9% | 8.05% | 6.95%
46 | Clc1ccc2c(NN=Cc3cccs3)ccnc2c1 | 1.34% | 1.3% | 2.8%
47 | CCCCCCN(CCCCCC)CC(O)c1cc(-c2ccc(Cl)cc2)nc2c(C)cc(C)cc12 (stereo not drawn) | 8.61% | 6.85% | 8.75%
48 | CCOC(=O)c1ccc(OCc2ccc(-c3ccccc3)cc2)cc1 | -0.38% | -0.13% | 0.75%

Row | Structure (SMILES) | inhibition [1] | inhibition [2] | inhibition [3]
49 | O=C(C=Cc1ccc(F)cc1)NC1CCC(CCN2CCc3ccc(-c4cnccn4)cc3CC2)CC1 (stereo not drawn) | 0.54% | -0.24% | 1.49%
50 | O=C(CN1CCN(C(=O)c2ccco2)CC1)Nc1ccc(Br)cc1Cl | -3.24% | -1.31% | -0.59%
51 | COc1ccc(CNCc2ccc(-c3ccc(-c4nc5cc(C(F)(F)F)ccc5[nH]4)cc3)cc2)cc1 | 3.97% | 1.19% | 3.06%
52 | [O-][s+]1c(Cl)c(-c2ccc(Cl)cc2)c2ccc(Cl)cc21 (stereo not drawn) | 6.36% | 8.82% | 3.59%
53 | O=C(NCCN1CCOCC1)c1ccc(-c2ccc(CNCCCc3ccccc3)cc2)nc1 | -1.5% | -3% | -0.47%
54 | CCc1c(C)nc(-n2nc(C)cc2NC(=O)CCc2ccccc2)[nH]c1=O | 0.86% | 2.79% | 2.86%
55 | CNC(=O)c1ccccc1Nc1nc(Nc2ccc(N3CCOCC3)cc2)ncc1Cl | 77.2% | 84.9% | 74.6%
56 | Cn1c(Nc2cc(C(C)(C)C)on2)nc2cc(Nc3ccnc(Nc4cccc(S(=O)(=O)N5CCOCC5)c4)n3)ccc21 | 5.63% | 2.67% | -0.88%
57 | CCCN(CCC)CCCN(CCCN(CCC)CCC)c1cc(C)nc(Nc2ccc3cc(Br)ccc3c2)n1 | 50.9% | 35.1% | 37.8%
58 | COc1ccc(N2C(N)=NC(N)=NC2(C)C)cc1OC | 3.76% | 5.41% | 5.83%
59 | COc1ccc(C#Cc2ccc(-c3c(C)[nH]c(C)c(Cl)c3=O)cc2)cc1 | 6.05% | 8.9% | 4.03%
60 | CCCCOP(=O)(OCCCC)C(=Cc1ccc(O)c2ccccc12)P(=O)(OCCCC)OCCCC | 5.02% | 4.67% | 5.24%
61 | CN1CCN(CCCN(Cc2cccc(-c3ccc(CNCCc4ccccc4)cc3)c2)C(=O)Nc2ccccc2)CC1 | 2.48% | 7.14% | 1.35%
62 | CCc1cc(N2CCN(c3ccccc3F)CC2)nc(SCc2ccc(C(=O)NC3CC3)o2)n1 | 2.82% | 1.67% | 2.15%
63 | O=C(NCCCN1CCC(N2CCCCC2)CC1)c1ccc2nc(N3CCCCC3)sc2c1 | 5.78% | 8.39% | 8.02%
64 | COc1cc2cc(C(=O)Nc3ccccc3)c(N)nc2cc1OC | 0.36% | 1.61% | 0.18%
65 | CCCCCCNCCOc1ccc(-c2nc(-c3ccccc3)c(-c3ccccc3)[nH]2)cc1 | 4.61% | 1.32% | 1.62%
66 | CC(Cc1ccc(OCc2ccccc2)cc1)Nc1nc(O)c2ccccc2n1 (stereo not drawn) | 2.96% | 1.33% | 3.22%
67 | CC(C)(CN)c1nc(-c2ccc(Cl)c(O)c2)c(-c2ccncc2)[nH]1 | -2.49% | 0.02% | 1.18%
68 | CCCC(C)NC[C@@H](O)[C@H](Cc1ccccc1)NC(=O)c1cc(C2CCCC2)cc(N2CCCCS2(=O)=O)c1 (stereo partly drawn) | 3.4% | 3.66% | 2.98%
69 | CCNc1cc(C(=O)N[C@@H](Cc2ccccc2)[C@H](O)CN[C@H]2CCc3ccccc32)cc(N2CCCC2=O)c1 | 1.96% | 1.74% | 2%
70 | CC1(C)N=C(N)N=C(N)N1OCc1cccc(C#N)c1 | 2.81% | 0.82% | 1.5%
71 | COc1cc(-n2cnc3cc(-c4ccc(Cl)cc4)sc3c2=O)ccc1OCCN1CCC(c2cccc(NC(C)=O)c2)CC1 | 6.68% | 3.81% | 3.05%
